Results reported in ChEMBL document CHEMBL4513216, “Probing the Open Global Health Chemical Diversity Library for Multistage-Active Starting Points for Next-Generation Antimalarials” (ACS Infect Dis, 2020).
Hit rate of the full screen: of about 69,000 compounds, about 8,600 (12%) showed an effect of 50% or more. Only a selection was taken, and strong results are over-represented in it overall.

System: Plasmodium berghei
Test: Screen against P. berghei liver stage (PbLuc), transformed with Luciferase, at 10uM
Assay type: functional, HepG2
Settings: tested at 10 uM

| SMILES | INHIBITION [%] |
| --- | --- |
| COc1cc(N2C[C@H]3CCN(CCN4CCCC4)C[C@H]3C2)ncn1 | 52.6 |
| CCN1CC(C(=O)NCc2ccnc(-n3cccn3)c2)CC1=O (stereo not given) | -12.33 |
| CCOc1cc(C(=O)n2cccn2)cc(OCC)c1OCC | -30.6 |
| COCCN(C)c1ccc(NCc2ccsc2)nc1 | 80.8 |
| CNc1cc(C2CN(Cc3scnc3C)CCO2)nc(C)n1 (stereo not given) | -26.2 |
| CN(C)C(CNC(=O)NCCS(C)(=O)=O)c1ccco1 (stereo not given) | -18.3 |
| Fc1ccc(CN2CCCC(Cn3cncn3)C2)c2ncccc12 (stereo not given) | -44.8 |
| CC1CN(C)CCN1C(=O)c1cnn(-c2cccc(Cl)c2)c1 (stereo not given) | 74.4 |
| Cc1ccc(Cl)c(CN2CCN(C)C(C(=O)O)C2)c1F (stereo not given) | -4.52 |
| CC(C)OCCC(=O)NCCc1csc(N2CCCC2)n1 | 48.3 |
| CCOC1CCCN(C(=O)CCOc2ccc(C)cc2OC)C1 (stereo not given) | 8.59 |
| COc1ccc(CN(C)Cc2ccnc(C3CCCO3)n2)cc1 (stereo not given) | 21.95 |
| Cc1ccccc1N1CCCN(C(=O)CCc2nncn2C)CC1 | 49.3 |
| Cc1nn(C)c2sc(C(=O)N3CCCC(n4ccnc4C)C3)cc12 (stereo not given) | 28.4 |
| CCc1nc2ccccc2n1C(CC)C(=O)N(C)Cc1nc(C)c[nH]1 (stereo not given) | 12.9 |
| COC(=O)c1cc(OCC2CCC2)cc(C(=O)N[C@@H]2CCCNC2)c1 | 58.4 |
| Cn1cc(C(=O)NCc2cn3c(n2)CN(CC2CCCC2)CC3)cn1 | -2.17 |
| Cc1nc(Nc2ncccn2)cc(C2CN(C(=O)c3cccnc3)C2)n1 | 37.6 |
| COc1ccc(C(N)=O)cc1NCc1ncc(-c2cccs2)o1 | 69.7 |
| CCn1cnnc1C1CCN(C(=O)c2cccc(N(C)C)c2)CC1 | 39.7 |
| CCC(O)(CNCc1ncc[nH]1)c1ccc(Br)cc1 (stereo not given) | 15.5 |
| Cc1cccc(OCCC(=O)N2CCN(CC(=O)NC3CC3)CC2)c1C | 33.8 |
| O=C(COCc1ccccc1Cl)N1CCCC(n2ccnc2)C1 (stereo not given) | 17.5 |
| Cc1nnc(NC(=O)CN2CCc3c(nc(C4CC4)n3C)C2)s1 | 14.4 |
| COCCc1ncc(CN2CCC3(CCCN(CC4CC4)C3)C2)cn1 (stereo not given) | 46.6 |
| COc1cccc(C(CO)NC(=O)Cc2ccc(F)c(Br)c2)c1 (stereo not given) | 22.6 |
| COc1ccc(CC(=O)Nc2cccnc2N2CCCC2)cc1OC | 4.71 |

| SMILES | INHIBITION [%] |
| --- | --- |
| COc1cccc(CN2CCCC3(CCN(C(=O)c4ccco4)C3)C2)c1 (stereo not given) | 69.1 |
| CN(Cc1ccccc1NCc1cscn1)C(=O)c1cccs1 | 20.6 |
| Cc1cc(CN2CCN(C(c3ccccc3)c3ccccc3)CC2)no1 | 85.4 |
| Cc1cnn(CC2CN(Cc3nc4cccnc4[nH]3)CCO2)c1 (stereo not given) | 45.1 |
| COCCNC(=O)Nc1cc2c(cc1SC)OCCO2 | 69.1 |
| Cc1nc[nH]c1-c1nccn1-c1ccc(C(N)=O)c(N2CCCC2)c1 | 50.5 |
| Cc1csc(NC(=O)c2cccnc2N2CCOCC2)n1 | -3.39 |
| COc1cc(N2C[C@H]3CN(C(=O)c4cccnc4)C[C@H]3C2)ncn1 | 0.164 |
| CC(C)Cn1cc2nc(N3CCCC(C)C3)[nH]cc-2c1=O (stereo not given) | -40.4 |
| O=C(CCc1ccncc1)N1CCc2cc(Cl)cc(Cl)c2C1 | 49.7 |
| CC(C)(C)c1coc([C@@H]2COCCN2Cc2c[nH]cn2)n1 | 62.8 |
| CC(=O)NCCc1ccc(S(=O)(=O)Nc2ccc(C)cc2F)s1 | -44.2 |
| O=C(c1ccc(NC2CC2)nc1)N1CCCC(n2ccnc2)C1 (stereo not given) | 31.32 |
| Cn1c(CN2CCCC(Cn3cncn3)C2)nc2ccccc21 (stereo not given) | 33.1 |
| O=C(CC1CC1)N[C@@H]1CN(C(=O)c2cccs2)C[C@@H]2CCCO[C@@H]21 | 53.9 |
| CCOCC(O)CN1CCN(C(=O)Cc2ccccc2Cl)CC1 (stereo not given) | 25.6 |
| CCN(C(=O)CN1CCCC1c1cc(C)no1)c1ccccc1C (stereo not given) | 62.4 |
| Cc1nccc(C(=O)N2CCCC2c2c(C)nn(C)c2C)n1 (stereo not given) | 7.08 |
| Cn1cccc(NC(=O)NCc2cccc(CO)c2)c1=O | 42.4 |
| O=S(=O)(CC1CCCCO1)Nc1cc(F)ccc1-n1cccn1 (stereo not given) | 25.7 |
| CC(c1nc(C(C)(C)C)no1)N1CCN(c2ccc(C#N)cn2)CC1 (stereo not given) | 23.9 |
| CC(=O)Nc1ccc(-c2ccccc2CCN)cc1 | -2.43 |
| Cn1c(CCC(=O)N2CCC3(CCCO3)CC2)nc2cccnc21 | 27.4 |
| C[C@@H]1CN(C2CCN(c3ccccc3)CC2)CC[C@@]1(O)C1CCOCC1 | -2.61 |
| Cc1cc(C)c(C(=O)N2CCOC(c3cccs3)C2)c(=O)[nH]1 (stereo not given) | -18.6 |
| Cc1cccc(CN2C(=O)CCC23CCN(Cc2nccn2C)CC3)n1 | 37.2 |
| CC(C)n1cnnc1CN(C)C(=O)c1ccccc1N1CCOCC1 | 7.92 |

| SMILES | INHIBITION [%] |
| --- | --- |
| CC(C)c1cc(N2CCC[C@H](N)C2)n2nccc2n1 | 13 |
| CCOc1cccc(CNC(=O)c2cnn(CC)c2C(F)(F)F)c1 | -15.3 |
| Cn1nc(C(=O)N2CCOCC2)cc1C(=O)Nc1c(Cl)cccc1Cl | 51.6 |
| CNC(=O)CCS(=O)(=O)Cc1cc(Cl)c2c(c1)OCCCO2 | -11.4 |
| O=C(NCCC(=O)N1CCCc2ccccc21)c1c(F)cccc1F | -57.4 |
| C[C@@H]1CN(CCCOc2ccc(F)cc2)CC[C@@]1(O)C1CCOCC1 | 7.24 |
| O=c1oc(-c2cccs2)nn1CC(O)c1ccccc1 (stereo not given) | 0.547 |
| CCC(=O)N1CCCC1c1n[nH]cc1-c1ccccc1F (stereo not given) | -6.73 |
| Cc1nc(CSCCC(=O)NCc2ccncc2)cs1 | -4.94 |
| Cc1cnccc1CN(C)C1CCN(c2ncnc3[nH]cnc23)CC1 | 48.9 |
| CCCS(=O)(=O)N1C[C@@H]2CN(Cc3cccs3)CCO[C@@H]2C1 | -2.46 |
| Cc1ccc(CNCCN2CCOCC2)o1 | 5.34 |
| CC(C)(C(N)=O)N1CCN(C(=O)c2ccn(-c3cccc(Cl)c3)n2)CC1 | -14.6 |
| COc1ncccc1CN1CCn2c(C(=O)N3CCCC3)cnc2C1 | 7.24 |
| COc1ccc(C(=O)N2CCCC3(CCCC(=O)N3C)C2)cc1 (stereo not given) | 24.8 |
| CN1CCc2c(C#N)c(NCCN3CCOCC3)n3cnnc3c2C1 | 35 |
| Cc1nn(CCC(=O)N2CCN(Cc3cnn(C)c3C)CC2)c(C)c1Br | 43.4 |
| CC(C)N1C(=O)CN(CCOCCO)CC1(C)C | 23.1 |
| Cc1nn(C)c(C)c1CN(C)C(=O)c1cc(C(F)(F)F)n(C)n1 | 42.45 |
| Cc1cnc(Nc2cccc(C3CCCN3C(=O)CO)n2)s1 (stereo not given) | -0.902 |
| c1cc(CO[C@@H]2CC[C@H]3[C@H]2OCCN3CC2CCOCC2)ccn1 | 68.8 |
| Cc1ncc(CN(Cc2ccccn2)Cc2ccccc2Cl)n1C | 69.4 |
| CCC(C#N)NC(=O)CCNC(=O)C(C)(C)C (stereo not given) | -0.991 |
| CCc1ccccc1CN1CC[C@@]2(O)CCN(S(=O)(=O)N(C)C)C[C@H]2C1 | 44.6 |
| CC(C)(C)C(O)CN1CCN(C(=O)c2cccc3[nH]ncc23)CC1 (stereo not given) | 69.8 |
| Cc1cccnc1NC(=O)N(CCO)Cc1ccsc1 | -6.75 |
| Cc1nnc(SCCC(=O)N(C)Cc2c(F)cccc2Cl)[nH]1 | -1.25 |

| SMILES | INHIBITION [%] |
| --- | --- |
| Cn1nccc1C(=O)N1CCCN(CCCc2ccccc2)CC1 | -16.8 |
| CN(C)S(=O)(=O)N1CCCC(c2ccncn2)C1 (stereo not given) | 25.6 |
| c1coc(CN2CCO[C@@]3(CCC[C@@H]3COCc3nccs3)C2)c1 | 53.2 |
| CN(C)c1ccccc1C(=O)N1CCCC(c2ccc(C(=O)O)cc2)C1 (stereo not given) | 18.6 |
| CS(=O)(=O)N1C[C@@H]2CCN(C(=O)c3ccco3)[C@@H]2C1 | 24.9 |
| NC(=O)N1CCCC(C(=O)N2CCN(c3nsc4ccccc34)CC2)C1 (stereo not given) | 35.8 |
| CNC(=O)c1cn[nH]c1C1(C)CCCN(CC2(O)CCCCC2)C1 (stereo not given) | 29.2 |
| Cc1nn(-c2ccc(C(=O)O)cc2)c2c1C(C(F)(F)F)SCC(=O)N2 (stereo not given) | -14.3 |
| COc1cccc2c1OCC(Cc1cc(C(=O)N3CCCC3)ccn1)C2 (stereo not given) | 57.2 |
| CC(CN1CCCC1=O)NC(=O)c1cc(Cl)c2c(c1)OCO2 (stereo not given) | 38.5 |
| O=C(NCCc1cccs1)N1CCCC2(CCC(=O)N(C3CC3)C2)C1 (stereo not given) | 9.87 |
| CNCC(=O)N1CCCC1c1cncc(Oc2ccc(F)cc2)n1 (stereo not given) | 38.2 |
| CSc1ccc(-c2nc(CN3CCC(C(N)=O)CC3)c(C)o2)cc1 | -10.2375 |
| O=C(Cc1cccnc1)N1CCCC(c2cc(C(F)(F)F)[nH]n2)C1 (stereo not given) | 50.8 |
| COCC(NC1CCSCC1)c1ccnn1C (stereo not given) | 47.6 |
| CC(C)c1cc(C(=O)NCCN2CCCCC2CO)on1 (stereo not given) | 15 |
| CCn1nc2c(cc1=O)CN(Cc1nc(-c3cccnc3)no1)CC2 | -56.575 |
| CCc1nc(C2CCCN(c3ncccn3)C2)no1 (stereo not given) | -113 |
| CCn1nc(C)c(CN(CCCOC)Cc2ccccn2)c1C | 41.5 |
| CC(=O)N1CCCCC1c1nc(C)cc(-c2ccccc2C(=O)O)n1 (stereo not given) | 15.9 |
| CCn1cc(CN2CCCC3(CCC(=O)N(CCC(C)C)C3)C2)cn1 (stereo not given) | 65.2 |
| N#Cc1ccccc1CN(CC(N)=O)C1CCCC1 | 20.9 |
| CC(C)c1nsc(N2CCC(OCCN3CCOCC3)CC2)n1 | 54.6 |
| Cc1nn(-c2ccccc2)c(C)c1-c1ccnc(N2CCCOCC2)n1 | -54.3 |
